Columns and labels:
[1] = target: T1, Ephrin type-A receptor 3 (Homo sapiens) (UniProt P29320); conditions: at 10 µM
T1 sequence (whole entry): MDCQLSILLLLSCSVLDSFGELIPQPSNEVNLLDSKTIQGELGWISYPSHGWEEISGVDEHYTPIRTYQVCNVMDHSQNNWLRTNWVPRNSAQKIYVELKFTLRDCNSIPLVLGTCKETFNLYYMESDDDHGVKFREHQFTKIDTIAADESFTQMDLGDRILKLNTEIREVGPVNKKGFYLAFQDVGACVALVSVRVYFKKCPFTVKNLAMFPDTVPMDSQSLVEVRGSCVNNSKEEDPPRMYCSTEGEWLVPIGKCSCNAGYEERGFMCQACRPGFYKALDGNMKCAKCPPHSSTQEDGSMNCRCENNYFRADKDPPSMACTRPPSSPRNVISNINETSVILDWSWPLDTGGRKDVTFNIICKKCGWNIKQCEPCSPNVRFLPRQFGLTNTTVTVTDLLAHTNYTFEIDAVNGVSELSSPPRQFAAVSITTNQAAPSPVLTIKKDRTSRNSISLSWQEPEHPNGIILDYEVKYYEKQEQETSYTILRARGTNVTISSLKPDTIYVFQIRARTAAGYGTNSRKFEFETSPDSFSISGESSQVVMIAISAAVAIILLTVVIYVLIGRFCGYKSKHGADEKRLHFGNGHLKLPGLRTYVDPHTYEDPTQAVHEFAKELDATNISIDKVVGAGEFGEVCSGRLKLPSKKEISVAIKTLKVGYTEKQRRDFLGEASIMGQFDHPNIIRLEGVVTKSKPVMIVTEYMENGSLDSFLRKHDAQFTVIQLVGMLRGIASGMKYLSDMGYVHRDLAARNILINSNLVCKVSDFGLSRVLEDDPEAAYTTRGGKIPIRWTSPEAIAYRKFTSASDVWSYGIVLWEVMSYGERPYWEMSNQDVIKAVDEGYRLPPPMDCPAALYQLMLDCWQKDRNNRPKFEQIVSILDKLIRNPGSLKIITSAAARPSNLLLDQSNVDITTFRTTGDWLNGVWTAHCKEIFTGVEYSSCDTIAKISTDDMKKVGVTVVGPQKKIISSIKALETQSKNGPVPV

[2] = target: Ephrin type-A receptor 5 (Homo sapiens) (UniProt P54756); conditions: at 1 µM
[3] = target: Ephrin type-A receptor 5 (Homo sapiens) (UniProt P54756); conditions: at 10 µM
[4] = target: Ephrin type-A receptor 7 (Homo sapiens) (UniProt Q15375); conditions: at 1 µM
[5] = target: Ephrin type-A receptor 7 (Homo sapiens) (UniProt Q15375); conditions: at 10 µM
[6] = target: T2, Ephrin type-A receptor 8 (Homo sapiens) (UniProt P29322); conditions: at 1 µM
T2 sequence (whole entry): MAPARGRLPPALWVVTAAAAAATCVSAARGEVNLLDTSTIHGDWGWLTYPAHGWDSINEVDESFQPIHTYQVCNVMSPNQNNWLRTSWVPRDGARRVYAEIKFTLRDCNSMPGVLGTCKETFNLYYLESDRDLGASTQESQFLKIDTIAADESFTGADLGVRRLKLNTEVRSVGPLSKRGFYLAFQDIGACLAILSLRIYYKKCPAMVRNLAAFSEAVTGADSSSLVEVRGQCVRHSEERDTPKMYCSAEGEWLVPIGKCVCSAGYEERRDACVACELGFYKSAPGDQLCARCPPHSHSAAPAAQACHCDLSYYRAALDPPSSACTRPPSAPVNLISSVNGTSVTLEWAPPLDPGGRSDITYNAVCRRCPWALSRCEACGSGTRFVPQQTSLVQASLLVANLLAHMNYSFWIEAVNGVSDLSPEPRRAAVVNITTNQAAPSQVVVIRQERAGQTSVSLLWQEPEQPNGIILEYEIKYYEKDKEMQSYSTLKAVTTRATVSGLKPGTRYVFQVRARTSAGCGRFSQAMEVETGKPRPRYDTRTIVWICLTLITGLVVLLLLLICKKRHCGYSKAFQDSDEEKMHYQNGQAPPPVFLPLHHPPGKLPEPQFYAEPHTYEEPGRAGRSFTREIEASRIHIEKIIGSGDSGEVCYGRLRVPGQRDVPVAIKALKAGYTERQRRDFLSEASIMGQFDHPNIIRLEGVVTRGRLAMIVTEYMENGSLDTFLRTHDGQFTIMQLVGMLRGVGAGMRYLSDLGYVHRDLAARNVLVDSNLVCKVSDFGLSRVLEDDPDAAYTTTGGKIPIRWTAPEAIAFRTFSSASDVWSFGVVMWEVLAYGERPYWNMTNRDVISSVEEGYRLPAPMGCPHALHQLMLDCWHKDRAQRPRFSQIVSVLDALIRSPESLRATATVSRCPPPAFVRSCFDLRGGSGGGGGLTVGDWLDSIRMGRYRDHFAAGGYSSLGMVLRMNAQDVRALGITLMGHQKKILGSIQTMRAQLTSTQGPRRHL

[7] = target: T2, Ephrin type-A receptor 8 (Homo sapiens); conditions: at 10 µM
[8] = target: T3, Ephrin type-B receptor 1 (Homo sapiens) (UniProt P54762); conditions: at 1 µM
T3 sequence (whole entry): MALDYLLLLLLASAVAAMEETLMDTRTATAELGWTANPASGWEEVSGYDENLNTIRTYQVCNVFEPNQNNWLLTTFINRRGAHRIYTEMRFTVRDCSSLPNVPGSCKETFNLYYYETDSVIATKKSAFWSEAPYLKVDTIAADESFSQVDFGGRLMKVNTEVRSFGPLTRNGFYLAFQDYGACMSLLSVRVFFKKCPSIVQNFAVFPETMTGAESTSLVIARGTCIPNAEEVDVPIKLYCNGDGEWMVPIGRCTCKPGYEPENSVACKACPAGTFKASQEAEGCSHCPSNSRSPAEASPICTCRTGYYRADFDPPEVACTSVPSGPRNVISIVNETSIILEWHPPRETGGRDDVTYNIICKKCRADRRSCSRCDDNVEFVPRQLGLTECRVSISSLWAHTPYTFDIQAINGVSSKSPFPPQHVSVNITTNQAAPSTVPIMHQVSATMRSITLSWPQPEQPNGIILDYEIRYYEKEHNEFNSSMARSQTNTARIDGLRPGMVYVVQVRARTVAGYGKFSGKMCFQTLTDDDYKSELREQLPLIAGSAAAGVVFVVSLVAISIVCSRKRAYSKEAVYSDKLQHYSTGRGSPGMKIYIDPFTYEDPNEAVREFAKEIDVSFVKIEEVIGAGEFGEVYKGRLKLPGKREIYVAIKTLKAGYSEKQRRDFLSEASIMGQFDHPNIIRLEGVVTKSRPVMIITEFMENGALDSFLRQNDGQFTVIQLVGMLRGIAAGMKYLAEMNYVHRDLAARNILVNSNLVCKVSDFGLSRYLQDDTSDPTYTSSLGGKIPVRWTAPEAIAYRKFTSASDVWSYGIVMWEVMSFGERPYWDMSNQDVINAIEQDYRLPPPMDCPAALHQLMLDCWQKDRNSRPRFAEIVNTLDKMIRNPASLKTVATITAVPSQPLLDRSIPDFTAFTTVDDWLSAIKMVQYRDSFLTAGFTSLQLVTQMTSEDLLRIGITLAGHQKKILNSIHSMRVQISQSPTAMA

[9] = target: T3, Ephrin type-B receptor 1 (Homo sapiens); conditions: at 10 µM
[10] = target: T4, Ephrin type-B receptor 2 (Homo sapiens) (UniProt P29323); conditions: at 1 µM
T4 sequence (whole entry): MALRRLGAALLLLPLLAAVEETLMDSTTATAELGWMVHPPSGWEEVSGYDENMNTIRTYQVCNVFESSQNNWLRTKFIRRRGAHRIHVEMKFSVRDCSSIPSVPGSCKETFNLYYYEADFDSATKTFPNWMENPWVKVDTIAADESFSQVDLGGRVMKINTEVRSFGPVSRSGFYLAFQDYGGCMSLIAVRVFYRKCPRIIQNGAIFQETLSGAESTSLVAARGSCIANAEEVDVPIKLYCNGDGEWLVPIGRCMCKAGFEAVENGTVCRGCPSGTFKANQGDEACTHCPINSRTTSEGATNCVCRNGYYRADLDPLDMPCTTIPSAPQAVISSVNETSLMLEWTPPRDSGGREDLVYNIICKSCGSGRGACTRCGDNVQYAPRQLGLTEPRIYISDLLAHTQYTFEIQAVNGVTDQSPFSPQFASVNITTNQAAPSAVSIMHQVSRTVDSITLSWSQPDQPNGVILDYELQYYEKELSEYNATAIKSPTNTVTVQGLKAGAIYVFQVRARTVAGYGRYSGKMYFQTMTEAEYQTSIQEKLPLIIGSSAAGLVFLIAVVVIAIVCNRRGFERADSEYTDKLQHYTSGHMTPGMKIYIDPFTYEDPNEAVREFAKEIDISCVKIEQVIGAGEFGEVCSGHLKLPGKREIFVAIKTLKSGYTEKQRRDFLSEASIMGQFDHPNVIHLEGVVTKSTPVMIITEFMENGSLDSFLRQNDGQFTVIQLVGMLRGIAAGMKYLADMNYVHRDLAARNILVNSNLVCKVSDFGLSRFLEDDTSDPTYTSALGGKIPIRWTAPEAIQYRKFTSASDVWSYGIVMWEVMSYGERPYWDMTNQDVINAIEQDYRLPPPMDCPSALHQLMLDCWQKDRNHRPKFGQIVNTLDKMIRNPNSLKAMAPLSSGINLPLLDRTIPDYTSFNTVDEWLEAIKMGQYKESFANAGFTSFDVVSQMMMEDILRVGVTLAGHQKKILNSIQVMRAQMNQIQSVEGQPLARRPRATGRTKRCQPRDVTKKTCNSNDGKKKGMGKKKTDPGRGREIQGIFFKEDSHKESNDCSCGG

[11] = target: T4, Ephrin type-B receptor 2 (Homo sapiens); conditions: at 10 µM
[12] = target: T5, Ephrin type-B receptor 4 (Homo sapiens) (UniProt P54760); conditions: at 1 µM
T5 sequence (whole entry): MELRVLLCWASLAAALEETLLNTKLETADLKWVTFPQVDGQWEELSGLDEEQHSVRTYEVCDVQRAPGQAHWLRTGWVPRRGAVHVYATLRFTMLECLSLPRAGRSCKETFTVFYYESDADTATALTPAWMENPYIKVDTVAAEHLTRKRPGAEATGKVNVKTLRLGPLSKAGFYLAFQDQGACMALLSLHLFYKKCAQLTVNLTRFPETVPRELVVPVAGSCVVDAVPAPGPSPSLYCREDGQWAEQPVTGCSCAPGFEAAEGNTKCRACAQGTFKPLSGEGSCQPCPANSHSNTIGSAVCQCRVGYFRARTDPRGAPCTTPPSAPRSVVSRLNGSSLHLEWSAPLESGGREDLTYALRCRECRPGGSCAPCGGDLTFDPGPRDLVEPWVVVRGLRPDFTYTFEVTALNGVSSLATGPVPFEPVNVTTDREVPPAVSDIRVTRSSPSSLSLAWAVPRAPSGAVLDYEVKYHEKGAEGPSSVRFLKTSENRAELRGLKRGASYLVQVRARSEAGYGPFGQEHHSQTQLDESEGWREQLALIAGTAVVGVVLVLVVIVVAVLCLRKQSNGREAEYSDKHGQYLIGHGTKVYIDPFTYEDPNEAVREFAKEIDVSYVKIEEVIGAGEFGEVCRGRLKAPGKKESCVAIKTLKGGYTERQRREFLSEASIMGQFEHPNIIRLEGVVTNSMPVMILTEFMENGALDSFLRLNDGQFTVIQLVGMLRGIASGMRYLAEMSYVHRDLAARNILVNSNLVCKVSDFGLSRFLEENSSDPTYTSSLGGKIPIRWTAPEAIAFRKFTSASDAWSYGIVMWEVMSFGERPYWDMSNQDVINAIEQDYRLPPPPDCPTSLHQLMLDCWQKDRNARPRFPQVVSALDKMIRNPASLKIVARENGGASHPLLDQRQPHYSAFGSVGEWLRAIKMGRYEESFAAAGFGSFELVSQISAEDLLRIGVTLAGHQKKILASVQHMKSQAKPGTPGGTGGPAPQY

[13] = target: T5, Ephrin type-B receptor 4 (Homo sapiens); conditions: at 10 µM
[14] = target: Focal adhesion kinase 1 (Homo sapiens) (UniProt Q05397); conditions: at 1 µM
Chain of Focal adhesion kinase 1 (Homo sapiens) (Q05397 2-1052 limits assumed): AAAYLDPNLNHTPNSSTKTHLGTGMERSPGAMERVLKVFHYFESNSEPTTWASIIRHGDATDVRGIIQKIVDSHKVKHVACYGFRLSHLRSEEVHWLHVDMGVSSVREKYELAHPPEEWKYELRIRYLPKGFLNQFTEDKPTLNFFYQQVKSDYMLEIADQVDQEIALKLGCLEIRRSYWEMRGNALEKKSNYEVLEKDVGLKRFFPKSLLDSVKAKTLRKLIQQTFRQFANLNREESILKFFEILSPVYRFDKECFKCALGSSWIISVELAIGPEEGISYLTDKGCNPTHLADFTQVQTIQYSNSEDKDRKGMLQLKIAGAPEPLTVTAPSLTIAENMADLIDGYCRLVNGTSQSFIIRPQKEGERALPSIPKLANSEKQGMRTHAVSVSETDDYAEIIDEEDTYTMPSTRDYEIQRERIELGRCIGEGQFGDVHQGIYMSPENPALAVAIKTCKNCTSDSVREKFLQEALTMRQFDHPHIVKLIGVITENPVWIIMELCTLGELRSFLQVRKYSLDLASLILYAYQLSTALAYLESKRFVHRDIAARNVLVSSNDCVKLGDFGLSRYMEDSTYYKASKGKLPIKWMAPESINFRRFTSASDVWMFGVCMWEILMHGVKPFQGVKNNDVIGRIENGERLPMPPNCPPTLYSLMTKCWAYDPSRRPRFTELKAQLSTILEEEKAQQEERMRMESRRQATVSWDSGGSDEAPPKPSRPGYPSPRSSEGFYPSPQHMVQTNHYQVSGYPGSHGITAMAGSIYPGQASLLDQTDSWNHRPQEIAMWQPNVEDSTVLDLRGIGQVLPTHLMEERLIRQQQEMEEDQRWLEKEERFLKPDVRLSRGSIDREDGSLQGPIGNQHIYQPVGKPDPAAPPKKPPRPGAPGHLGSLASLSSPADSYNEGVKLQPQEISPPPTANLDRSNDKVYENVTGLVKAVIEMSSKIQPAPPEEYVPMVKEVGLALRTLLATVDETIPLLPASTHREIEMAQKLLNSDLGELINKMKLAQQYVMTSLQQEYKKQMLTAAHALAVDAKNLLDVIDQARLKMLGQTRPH

Chain of Ephrin type-A receptor 5 (Homo sapiens) (P54756 whole entry): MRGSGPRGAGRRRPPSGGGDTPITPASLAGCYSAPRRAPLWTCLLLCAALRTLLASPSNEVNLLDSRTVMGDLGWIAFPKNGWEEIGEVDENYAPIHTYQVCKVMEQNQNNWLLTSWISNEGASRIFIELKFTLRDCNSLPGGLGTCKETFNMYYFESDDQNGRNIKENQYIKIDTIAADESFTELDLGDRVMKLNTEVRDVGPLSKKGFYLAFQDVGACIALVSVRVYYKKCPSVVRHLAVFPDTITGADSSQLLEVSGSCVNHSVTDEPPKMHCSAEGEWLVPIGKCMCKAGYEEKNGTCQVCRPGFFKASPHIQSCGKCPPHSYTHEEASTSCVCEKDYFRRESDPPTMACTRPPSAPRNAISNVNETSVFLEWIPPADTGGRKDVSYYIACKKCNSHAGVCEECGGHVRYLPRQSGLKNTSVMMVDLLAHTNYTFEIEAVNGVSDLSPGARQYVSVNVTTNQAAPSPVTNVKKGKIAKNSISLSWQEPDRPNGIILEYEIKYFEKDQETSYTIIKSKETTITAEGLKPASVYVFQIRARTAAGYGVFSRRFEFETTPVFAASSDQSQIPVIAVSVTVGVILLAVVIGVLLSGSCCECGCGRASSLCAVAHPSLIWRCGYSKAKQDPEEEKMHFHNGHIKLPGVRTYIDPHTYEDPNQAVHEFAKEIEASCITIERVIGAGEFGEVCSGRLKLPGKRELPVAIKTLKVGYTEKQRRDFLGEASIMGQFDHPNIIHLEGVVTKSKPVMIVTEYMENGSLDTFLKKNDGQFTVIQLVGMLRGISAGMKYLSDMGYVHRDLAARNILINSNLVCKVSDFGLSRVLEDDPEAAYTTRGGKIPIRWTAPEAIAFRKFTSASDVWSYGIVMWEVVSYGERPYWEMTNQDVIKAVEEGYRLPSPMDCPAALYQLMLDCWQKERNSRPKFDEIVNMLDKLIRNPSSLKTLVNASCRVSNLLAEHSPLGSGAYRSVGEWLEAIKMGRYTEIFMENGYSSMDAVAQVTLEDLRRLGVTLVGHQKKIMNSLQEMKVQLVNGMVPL
Chain of Ephrin type-A receptor 7 (Homo sapiens) (Q15375 28-998 limits assumed): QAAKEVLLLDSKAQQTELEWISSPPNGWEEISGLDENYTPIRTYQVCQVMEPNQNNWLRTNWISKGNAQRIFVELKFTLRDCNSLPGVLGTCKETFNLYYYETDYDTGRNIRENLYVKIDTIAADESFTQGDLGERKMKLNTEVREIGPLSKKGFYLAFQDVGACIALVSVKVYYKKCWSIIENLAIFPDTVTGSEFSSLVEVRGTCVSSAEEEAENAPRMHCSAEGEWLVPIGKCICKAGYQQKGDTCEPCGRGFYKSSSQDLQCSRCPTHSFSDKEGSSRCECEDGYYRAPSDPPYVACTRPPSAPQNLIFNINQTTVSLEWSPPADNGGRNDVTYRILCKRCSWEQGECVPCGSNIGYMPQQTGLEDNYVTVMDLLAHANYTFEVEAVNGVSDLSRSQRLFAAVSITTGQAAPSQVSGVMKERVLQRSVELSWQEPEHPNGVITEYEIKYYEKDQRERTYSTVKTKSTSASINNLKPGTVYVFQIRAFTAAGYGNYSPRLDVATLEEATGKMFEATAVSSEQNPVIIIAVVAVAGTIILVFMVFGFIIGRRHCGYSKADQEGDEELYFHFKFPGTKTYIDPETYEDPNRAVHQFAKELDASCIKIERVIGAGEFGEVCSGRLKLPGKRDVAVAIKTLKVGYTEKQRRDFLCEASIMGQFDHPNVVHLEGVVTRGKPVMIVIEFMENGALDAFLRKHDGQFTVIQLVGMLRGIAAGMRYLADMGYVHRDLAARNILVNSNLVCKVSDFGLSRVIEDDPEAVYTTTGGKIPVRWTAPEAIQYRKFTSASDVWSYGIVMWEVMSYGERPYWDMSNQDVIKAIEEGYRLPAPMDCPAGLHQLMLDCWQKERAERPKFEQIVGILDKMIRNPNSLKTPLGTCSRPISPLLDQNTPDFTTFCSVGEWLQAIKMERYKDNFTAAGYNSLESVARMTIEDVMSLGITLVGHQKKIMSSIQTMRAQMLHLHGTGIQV

CCCCc1c(-c2ccc(O)cc2)[nH]c2nccnc12
residual activity [1]: 30% | residual activity [2]: 95% | residual activity [3]: 66% | residual activity [4]: 83% | residual activity [5]: 39% | residual activity [6]: 90% | residual activity [7]: 58% | residual activity [8]: 64% | residual activity [9]: 22% | residual activity [10]: 96% | residual activity [11]: 82% | residual activity [12]: 74% | residual activity [13]: 16% | residual activity [14]: 76%

Source: ChEMBL document CHEMBL2218924, “A broad activity screen in support of a chemogenomic map for kinase signalling research and drug discovery” (Biochem J, 2013)
